An excerpt weighted towards active compounds, which were near 0.9% of everything screened.
PPARg SRC-3 ag: PPARgamma-driven SRC-3 recruitment agonism | biochemical PPARgamma/SRC-3 coactivator recruitment assay | activation, % at 8 µM | AID 731 | P37231 | 0.26% of 200,000 active; in the data active = activation above about 23%;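 note: 0% = DMSO and 100% = reference agonist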
Target sequence (P37231 whole entry, looked up): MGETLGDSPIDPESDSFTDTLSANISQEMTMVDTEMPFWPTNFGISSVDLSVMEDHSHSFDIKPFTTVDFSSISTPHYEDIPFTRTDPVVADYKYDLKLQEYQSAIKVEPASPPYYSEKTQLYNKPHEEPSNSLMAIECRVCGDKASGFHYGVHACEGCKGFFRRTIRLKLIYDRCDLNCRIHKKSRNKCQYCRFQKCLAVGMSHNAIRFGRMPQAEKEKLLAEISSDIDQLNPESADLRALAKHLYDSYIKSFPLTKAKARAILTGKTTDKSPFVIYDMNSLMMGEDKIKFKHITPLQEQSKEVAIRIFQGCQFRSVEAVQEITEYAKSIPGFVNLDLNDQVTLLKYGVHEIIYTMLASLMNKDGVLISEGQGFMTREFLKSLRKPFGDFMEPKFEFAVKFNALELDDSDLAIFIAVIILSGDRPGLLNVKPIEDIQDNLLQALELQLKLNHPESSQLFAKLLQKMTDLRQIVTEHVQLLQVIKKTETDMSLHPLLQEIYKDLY
SRC3 TRFRET art: TR-FRET artefact, counter-screen to PPARgamma/SRC-3 agonist assay | PPARgamma/SRC-3 format; hits give high values | TR-FRET ratio at 8 µM | 0.39% of 99,000 active | AID 1048
PPARg SRC1 recr: PPARgamma-driven SRC-1 recruitment agonism; 0.41% of 200,000 active; PPARgamma-SRC-1 coactivator recruitment biochemical assay; activation, % at 8 µM; in the data active = activation above about 19%;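 note: 0% = DMSO and 100% = reference agonist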
PPARg SRC2 recr: PPARgamma-driven SRC-2 recruitment agonism. P37231. PPARgamma LBD-SRC-2 recruitment, biochemical. activation, % at 8 µM. 0.34% of 200,000 active; in the data active = activation above about 22%;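 note: 0% = vehicle and 100% = reference agonist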
TR-FRET SRC-2 ct: TR-FRET artefact, counter-screen to PPARgamma/SRC-2 agonist assay. 0.4% of 200,000 active. hits give high values. AID 1049. TR-FRET ratio at 8 µM
SRC1 TRFRET art: flags TR-FRET format artefacts in PPARgamma SRC-1 recruitment agonist screen; TR-FRET detection artefact counter-screen, emission ratio; hits give high values; TR-FRET ratio at 8 µM; 0.34% of 99,000 active; AID 1051; in the data active = TR-FRET ratio above about 2300
The depositor's hits bear a star; / = no result given. Cut-off read from the data, not from the text of the source, unless noted: active = TR-FRET ratio above about 2000; inactive = the rest.

SMILES	PPARg SRC-3 ag	SRC3 TRFRET art	PPARg SRC1 recr	PPARg SRC2 recr	TR-FRET SRC-2 ct	SRC1 TRFRET art
Nn1c(SCc2ccccn2)nncc1=O	4	1581	6	3	1627	1756
CCN(CC)CCCNC(=O)c1ccc2c(SCC(=O)O)c3c(nc2c1)CCC3	5	1780	9	23*	1661	1924
COc1ccc(C(=O)Nc2cc(C)c3c(=O)oc4ccccc4c3n2)cc1	-5	/	24*	1	1536	/
Cc1onc(-c2c(F)cccc2Cl)c1C(=O)N1C=CC(C(F)(F)F)=NCC1	17	/	8	5	2038*	/
CCOC(=O)c1sc(=NC(=O)COc2ccc(Cl)cc2)n(C)c1C	3	1434	-3	5	1448	1669
COc1ccc([N+](=O)[O-])cc1NC(=S)NC(NC(=O)C(c1ccccc1)c1ccccc1)C(Cl)(Cl)Cl (stereo not drawn)	4	/	3	7	2107*	/
COc1ccc(Nc2ccc(Nc3ccc(OC)cc3)nn2)cc1	14	1723	13	18	1769	2360*
CCOC(=O)c1sc(=NC(=O)c2ccc(OC)c(OC)c2)n(C)c1C	1	/	80*	4	1525	/
O=C(Nc1ccc(S(=O)(=O)NCc2ccccc2)cc1)c1ccc(Br)o1	16	/	-4	-2	1689	/
COc1ccccc1OC(C)C(=O)Nc1nc(-c2ccc(S(=O)(=O)N3CCOCC3)cc2)cs1 (stereo not drawn)	-12	/	5	9	2207*	/
N#Cc1ccccc1Sc1ccccc1C(=O)OCC(=O)NC12CC3CC(CC(C3)C1)C2	1	3416*	0	-11	2682*	2330*
CC(C)C(=O)NC(=S)Nc1ccc(S(=O)(=O)Nc2nccs2)cc1	4	1730	4	9	1735	2318*
Cc1onc(-c2ccccc2Cl)c1C(=O)N1CCN(C(=O)c2ccco2)CC1	3	/	-5	-4	1536	/
Cc1ccc(NC(=O)C2CC(=O)NC(N3CCCCC3)=N2)cc1Cl (stereo not drawn)	2	/	0	-4	1429	/
COc1cc(C2C(C(C)=O)=C(O)C(=O)N2CCN(C)C)ccc1O (stereo not drawn)	-1	/	6	2	1429	/
COc1ccc(C2=NN(C(=O)CN3CCCCC3)C(c3ccc(C)cc3)C2)cc1 (stereo not drawn)	1	1434	2	1	1498	1708
O=C(CSc1nnc2c3ccccc3c3ccccc3c2n1)Nc1ccccc1F	8	/	-1	5	1707	/
CC(=O)N1CCN(c2ccc(NC(=O)/C=C/c3ccccc3)cc2)CC1	5	1652	9	24*	1649	2020
CSc1ccccc1-c1nnc(-c2ccccc2)o1	9	/	0	0	1741	/
Cc1ccc2cc(CCNC(=O)Cc3cccs3)c(=O)[nH]c2c1	3	1813	-2	3	1590	1783
CC1CN(CC(=O)Nc2cc(S(=O)(=O)N3CCCC3)ccc2Cl)CC(C)O1 (stereo not drawn)	3	1789	5	6	2051*	2155
COC(=O)c1ccc(C2/C(=C(\O)c3cccc(OC)c3)C(=O)C(=O)N2CCCN(C)C)cc1 (stereo not drawn)	2	1661	10	0	1824	2143
Cc1cccc(Nc2ccc(C(=O)N3CCOCC3)cn2)c1	3	1601	9	7	1985*	2076
O=C(Nc1nc(-c2ccccc2)nc2ccccc12)c1ccc(F)cc1	34*	2774*	-1	11	1915	1991
Cn1c(=O)c(C(=O)NC2CCCCCCC2)c(O)c2ccccc21	-2	1661	50*	8	1608	3217*
SMILES	PPARg SRC-3 ag	SRC3 TRFRET art	PPARg SRC1 recr	PPARg SRC2 recr	TR-FRET SRC-2 ct	SRC1 TRFRET art
COc1ccc(NC(=O)NCCC2=CCCCC2)cc1	-2	1466	-1	0	1650	1832
C=C(C)CC1N(c2cccc(OC)c2)C(=O)[C@@H]2C(C(=O)O)[C@H]3C=C[C@@]12O3 (stereo partly drawn)	-2	/	1	-1	1527	/
CC(=O)Nc1ccc(-c2nnc(SCC(=O)c3ccc4c(c3)Cc3ccccc3-4)n2C)cc1	24	/	13	17	2129*	/
Cc1ccc(CSc2nc3c(cc2C#N)CCC3)cc1	1	/	30*	-4	1460	/
Cc1ccc(CN2CCN(Cc3cccc(OCCO)c3)CC2CCO)o1 (stereo not drawn)	3	1698	5	22*	1711	1857
Clc1ccc(-c2ccc(C=Nc3ccc(N4CCOCC4)cc3)o2)c(Cl)c1	2	1761	7	13	2149*	2177
COCCNC(=S)N(Cc1cc2cc(C)ccc2n2nnnc12)C1CCCC1	1	1536	-9	1	1421	1583
O=S(=O)(NCC(c1cccnc1)N1CCN(c2ccccc2)CC1)c1cc(F)ccc1F (stereo not drawn)	5	/	5	5	1674	/
NNC(=O)c1cnn(-c2ccccc2)c1-n1cccc1	3	1641	-8	30*	2005*	1758
COC(=O)c1c(NC(=O)COC(=O)[C@@H](NS(=O)(=O)c2ccc(C)cc2)C(C)C)sc2c1CCC2	3	1800	0	6	1637	2338*
CCSc1ccccc1C(=O)N1CCN(Cc2ccc3c(c2)OCO3)CC1	8	/	0	4	1434	/
CSc1ccccc1-c1nnc(-c2ccc(Cl)cc2Cl)o1	7	/	2	3	1526	/
Cc1ccc(CNC(=O)COc2ccc(C(=O)c3ccc(F)cc3)cc2)cc1	-2	1604	39*	5	1529	2702*
O=C(CSc1c2c(nc3ccc(Cl)cc13)CCCC2)NCCCN1CCOCC1	14	2256*	19	20	1820	2131
Nc1nc2ccc(N3CCOCC3)cc2s1	8	/	25*	7	1575	/
OCCC1CN(Cc2cccn2-c2ncccn2)CCN1Cc1ccccc1 (stereo not drawn)	3	1611	0	8	1626	1559
O=C(CC1CCCCC1)NCc1cn2ccsc2n1	3	/	6	3	1591	/
Cc1ccc(CN2CCN(Cc3ccc(OC(C)C)cc3)CC2CCO)o1 (stereo not drawn)	-2	1418	2	-4	1596	1584
COc1cccc(-c2ccc(C#N)c(SCC(=O)NCc3ccco3)n2)c1	9	1969	16	6	1980*	2097
COc1cc(NC(=O)c2cc(Cl)ccc2Cl)ccc1-c1cc2ccccc2oc1=O	4	/	8	2	2091*	/
Cc1ccc(/C(O)=C2\C(=O)C(=O)N(c3cc(C)on3)C2c2cccc(Cl)c2)cc1 (stereo not drawn)	11	/	15	3	1632	/
O=c1[nH]c2sc3c(c2c(=O)n1Cc1ccccc1)CCC3	-1	/	-1	10	1537	/
CCOC(=O)C1=C(C)OC(N)=C(C#N)C1c1cc2ccccc2nc1N1CCCCC1 (stereo not drawn)	26*	/	15	15	1713	/
Cc1csc(NC(=O)CSc2nnc(NC(=O)C3CC(=O)N(c4ccccc4)C3)s2)n1 (stereo not drawn)	6	1413	2	15	1627	2325*
COc1ccc(-c2c3c([nH]c(=S)c2C#N)CCC3)cc1	108*	/	64*	86*	4167*	/
O=C(COC(=O)c1cnc(Cl)c(Cl)c1)Nc1ccc(S(=O)(=O)N2CCCC2)cc1	4	1580	6	10	1424	1932
O=C1NC(=O)/C(=C/c2ccc(O)cc2)S1	0	1712	4	-1	1572	1758
